# Source: ChEMBL document CHEMBL3988442, “University of Dundee, Small-Polar-MMV Screening Library” (2021)
# For some of these results: Measured potencies and affinities stand elsewhere.
# Legend:
# Set-up in all cases: scale not given: direction of the effect not stated beside the values
# [1] = target: Protein translocase subunit SecA (Escherichia coli (strain K12)) (UniProt P10408); test: Assay to Identify E. coli SecA ATPase Inhibitors; format: functional; settings: 30 µM
# [2] = target: T1, Ubiquitin-activating enzyme e1, putative (Leishmania donovani (strain BPK282A1)) (UniProt E9BSI1); test: Leishmania donovani Ubiquitin Activating Enzyme (LdE1); format: functional; settings: 30 µM
# T1 sequence (whole entry): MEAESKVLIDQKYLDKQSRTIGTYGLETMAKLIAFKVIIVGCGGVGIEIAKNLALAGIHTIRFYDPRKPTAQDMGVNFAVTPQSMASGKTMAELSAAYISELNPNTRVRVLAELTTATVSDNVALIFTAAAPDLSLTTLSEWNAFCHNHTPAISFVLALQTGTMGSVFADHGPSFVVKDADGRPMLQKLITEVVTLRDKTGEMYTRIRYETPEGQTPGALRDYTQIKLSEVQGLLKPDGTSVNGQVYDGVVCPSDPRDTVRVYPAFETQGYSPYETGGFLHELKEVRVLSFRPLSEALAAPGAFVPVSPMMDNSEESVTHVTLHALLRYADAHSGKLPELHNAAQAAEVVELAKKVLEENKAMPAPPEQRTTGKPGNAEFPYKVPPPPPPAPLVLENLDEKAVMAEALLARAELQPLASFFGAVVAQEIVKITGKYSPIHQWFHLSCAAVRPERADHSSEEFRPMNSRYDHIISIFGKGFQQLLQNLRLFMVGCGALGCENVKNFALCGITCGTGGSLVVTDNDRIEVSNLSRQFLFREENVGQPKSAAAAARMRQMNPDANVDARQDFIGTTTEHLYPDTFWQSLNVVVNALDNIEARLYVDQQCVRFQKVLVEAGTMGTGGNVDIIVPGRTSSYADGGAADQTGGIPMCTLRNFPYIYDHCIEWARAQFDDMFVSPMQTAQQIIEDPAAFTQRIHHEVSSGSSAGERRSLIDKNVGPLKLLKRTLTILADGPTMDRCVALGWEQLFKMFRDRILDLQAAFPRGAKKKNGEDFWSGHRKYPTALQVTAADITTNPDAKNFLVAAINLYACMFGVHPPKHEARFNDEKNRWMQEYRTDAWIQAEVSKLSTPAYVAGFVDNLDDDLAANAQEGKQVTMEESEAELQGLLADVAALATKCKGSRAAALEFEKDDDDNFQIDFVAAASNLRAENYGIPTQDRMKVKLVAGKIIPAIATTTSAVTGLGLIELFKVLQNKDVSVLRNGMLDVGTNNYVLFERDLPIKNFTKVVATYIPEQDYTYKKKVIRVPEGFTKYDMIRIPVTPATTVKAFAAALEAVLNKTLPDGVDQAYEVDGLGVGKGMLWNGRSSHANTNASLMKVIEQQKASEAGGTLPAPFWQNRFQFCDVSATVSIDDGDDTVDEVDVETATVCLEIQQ
# [3] = target: AMP-activated protein kinase, AMPK (Homo sapiens) (UniProt P54646+O43741+P54619+Q9UGJ0+Q9Y478+Q13131+Q9UGI9); test: AMP-dependent Kinase enzyme assay. An in vitro enzyme assay that detects ADP turnover that is directly proportional to AMPK activity. This uses naive AMPK that is activated during the assay with MK-8722; format: functional; settings: 30 µM
# [4] = target: Sialic acid-binding Ig-like lectin 9 (Homo sapiens) (UniProt Q9Y336); test: Hs-Siglec9 ALPHAscreen SOP 20170721; settings: 10 µM
# Trypanosoma cruzi = test: Trypanosoma cruzi phosphomannomutase and mannose-1-phosphate guanylyltransferase assay; format: functional; settings: 10 µM
# [5] = target: T2, Arginase-2, mitochondrial (Homo sapiens) (UniProt P78540); test: in vitro enzyme assay to detect the production of urea directly proportional to the activity of Arginase II; format: functional; settings: 33.3 µM; further: in the data most compounds retested in dose-response had high values
# T2 sequence (whole entry): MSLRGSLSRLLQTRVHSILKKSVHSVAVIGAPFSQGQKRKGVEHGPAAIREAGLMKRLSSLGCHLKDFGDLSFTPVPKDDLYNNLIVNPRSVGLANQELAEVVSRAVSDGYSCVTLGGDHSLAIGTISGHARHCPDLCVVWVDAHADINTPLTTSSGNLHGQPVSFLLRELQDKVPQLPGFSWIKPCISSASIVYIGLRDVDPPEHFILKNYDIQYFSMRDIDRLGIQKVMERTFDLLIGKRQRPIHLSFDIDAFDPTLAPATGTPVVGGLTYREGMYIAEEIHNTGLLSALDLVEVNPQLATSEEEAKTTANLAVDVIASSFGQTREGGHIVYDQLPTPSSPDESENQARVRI
# [6] = target: T3, Proteasome subunit beta (Trypanosoma cruzi) (UniProt O96673); test: Trypanosoma cruzi proteasome chymotrypsin-like activity (TcProtChymo) assay.; further: in the data most compounds retested in dose-response had high values; format: functional; settings: 9.37 µM
# T3 sequence (whole entry): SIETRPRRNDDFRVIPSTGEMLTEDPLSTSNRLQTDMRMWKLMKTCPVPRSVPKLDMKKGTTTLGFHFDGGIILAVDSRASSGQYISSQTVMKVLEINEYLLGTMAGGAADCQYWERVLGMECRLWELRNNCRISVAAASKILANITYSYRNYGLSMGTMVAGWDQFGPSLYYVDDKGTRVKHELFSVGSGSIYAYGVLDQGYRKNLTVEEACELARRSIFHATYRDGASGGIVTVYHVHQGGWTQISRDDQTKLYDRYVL
# Homo sapiens = species: Homo sapiens; test: To identify inhibition of the IFN signalling (Jak-Stat) pathway via expression of an eGFP reporter gene under the control of an IFN-stimulated response element (ISRE) containing MxA promoter.; format: functional; settings: 30 µM
# [7] = target: T4, Tyrosyl-tRNA synthetase, putative (Trypanosoma cruzi (strain CL Brener)) (UniProt Q4DSP6); test: Trypanosoma cruzi tyrosyl tRNA synthetase (TcYRS) _High Tyrosine SOP; format: functional; settings: 30 µM; further: in the data most compounds retested in dose-response had high values
# T4 sequence (whole entry): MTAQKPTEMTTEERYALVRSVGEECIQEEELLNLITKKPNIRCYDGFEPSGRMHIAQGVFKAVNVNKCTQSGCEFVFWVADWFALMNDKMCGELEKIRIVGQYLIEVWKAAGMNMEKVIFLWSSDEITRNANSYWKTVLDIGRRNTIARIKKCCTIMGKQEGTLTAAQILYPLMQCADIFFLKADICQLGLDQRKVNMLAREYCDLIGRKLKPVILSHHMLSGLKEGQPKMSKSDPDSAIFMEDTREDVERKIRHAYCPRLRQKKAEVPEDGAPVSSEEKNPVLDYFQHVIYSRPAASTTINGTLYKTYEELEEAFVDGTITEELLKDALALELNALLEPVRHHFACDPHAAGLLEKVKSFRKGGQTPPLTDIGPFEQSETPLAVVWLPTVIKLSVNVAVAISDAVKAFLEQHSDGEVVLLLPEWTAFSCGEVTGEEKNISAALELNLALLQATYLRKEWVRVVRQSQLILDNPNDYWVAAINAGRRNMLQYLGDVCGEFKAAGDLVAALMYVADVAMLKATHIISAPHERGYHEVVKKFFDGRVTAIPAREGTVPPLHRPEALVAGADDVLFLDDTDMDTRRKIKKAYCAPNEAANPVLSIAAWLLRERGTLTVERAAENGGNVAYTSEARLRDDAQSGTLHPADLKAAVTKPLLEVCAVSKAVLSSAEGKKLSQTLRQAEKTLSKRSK
# [8] = target: T4, Tyrosyl-tRNA synthetase, putative (Trypanosoma cruzi (strain CL Brener)); test: Trypanosoma cruzi tyrosyl tRNA synthetase (TcYRS) SOP; format: functional; settings: 30 µM
# [9] = target: Chromo domain-containing protein 1 (Saccharomyces cerevisiae (strain ATCC 204508 / S288c) (Baker's yeast)) (UniProt P32657); test: ScCHD-1 Enzyme Inhibition Assay; format: functional; settings: 30 µM; further: in the data most compounds retested in dose-response had high values
# Chromo domain-containing protein 1 (Saccharomyces cerevisiae (strain ATCC 204508 / S288c) (Baker's yeast)), sequence (P32657 whole entry, the tested form may be a part): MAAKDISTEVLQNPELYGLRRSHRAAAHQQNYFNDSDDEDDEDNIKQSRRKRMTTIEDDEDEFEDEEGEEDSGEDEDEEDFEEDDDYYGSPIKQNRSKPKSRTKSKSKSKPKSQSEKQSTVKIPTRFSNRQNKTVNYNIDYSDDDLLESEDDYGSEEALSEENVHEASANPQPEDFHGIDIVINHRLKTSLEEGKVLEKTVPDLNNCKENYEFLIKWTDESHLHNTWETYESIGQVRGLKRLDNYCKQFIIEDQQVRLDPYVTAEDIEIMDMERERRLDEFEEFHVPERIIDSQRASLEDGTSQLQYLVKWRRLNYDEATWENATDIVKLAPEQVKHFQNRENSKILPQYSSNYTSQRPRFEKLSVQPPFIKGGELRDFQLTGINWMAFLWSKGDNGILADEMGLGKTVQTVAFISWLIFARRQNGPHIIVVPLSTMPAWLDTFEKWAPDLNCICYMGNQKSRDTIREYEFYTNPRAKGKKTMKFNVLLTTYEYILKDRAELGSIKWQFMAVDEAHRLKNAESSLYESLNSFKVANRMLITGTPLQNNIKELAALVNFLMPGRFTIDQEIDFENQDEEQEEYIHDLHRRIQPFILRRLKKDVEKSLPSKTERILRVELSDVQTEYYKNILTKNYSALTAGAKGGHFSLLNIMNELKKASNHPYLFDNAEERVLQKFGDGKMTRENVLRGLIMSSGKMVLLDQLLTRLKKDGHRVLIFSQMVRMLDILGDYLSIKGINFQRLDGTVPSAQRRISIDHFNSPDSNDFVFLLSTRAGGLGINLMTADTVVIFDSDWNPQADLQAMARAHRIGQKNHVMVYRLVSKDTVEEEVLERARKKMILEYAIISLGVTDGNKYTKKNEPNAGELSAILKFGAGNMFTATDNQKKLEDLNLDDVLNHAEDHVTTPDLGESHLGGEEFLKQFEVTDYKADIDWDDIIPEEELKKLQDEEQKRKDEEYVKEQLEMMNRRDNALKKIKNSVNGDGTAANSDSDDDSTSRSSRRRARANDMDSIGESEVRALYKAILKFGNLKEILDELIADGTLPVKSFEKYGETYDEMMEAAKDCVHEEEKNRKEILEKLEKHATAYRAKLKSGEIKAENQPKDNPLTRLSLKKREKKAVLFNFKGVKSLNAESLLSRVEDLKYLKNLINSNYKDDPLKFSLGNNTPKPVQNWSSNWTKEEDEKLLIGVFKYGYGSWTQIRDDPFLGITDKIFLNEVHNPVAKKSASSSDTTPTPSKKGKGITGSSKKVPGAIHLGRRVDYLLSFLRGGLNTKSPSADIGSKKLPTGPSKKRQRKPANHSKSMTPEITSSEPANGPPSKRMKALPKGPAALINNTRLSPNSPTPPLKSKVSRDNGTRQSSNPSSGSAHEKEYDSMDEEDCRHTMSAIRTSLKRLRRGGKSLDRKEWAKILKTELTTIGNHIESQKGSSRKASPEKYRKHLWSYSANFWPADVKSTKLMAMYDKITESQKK
# Protein translocase subunit SecA (Escherichia coli (strain K12)), sequence (P10408 whole entry): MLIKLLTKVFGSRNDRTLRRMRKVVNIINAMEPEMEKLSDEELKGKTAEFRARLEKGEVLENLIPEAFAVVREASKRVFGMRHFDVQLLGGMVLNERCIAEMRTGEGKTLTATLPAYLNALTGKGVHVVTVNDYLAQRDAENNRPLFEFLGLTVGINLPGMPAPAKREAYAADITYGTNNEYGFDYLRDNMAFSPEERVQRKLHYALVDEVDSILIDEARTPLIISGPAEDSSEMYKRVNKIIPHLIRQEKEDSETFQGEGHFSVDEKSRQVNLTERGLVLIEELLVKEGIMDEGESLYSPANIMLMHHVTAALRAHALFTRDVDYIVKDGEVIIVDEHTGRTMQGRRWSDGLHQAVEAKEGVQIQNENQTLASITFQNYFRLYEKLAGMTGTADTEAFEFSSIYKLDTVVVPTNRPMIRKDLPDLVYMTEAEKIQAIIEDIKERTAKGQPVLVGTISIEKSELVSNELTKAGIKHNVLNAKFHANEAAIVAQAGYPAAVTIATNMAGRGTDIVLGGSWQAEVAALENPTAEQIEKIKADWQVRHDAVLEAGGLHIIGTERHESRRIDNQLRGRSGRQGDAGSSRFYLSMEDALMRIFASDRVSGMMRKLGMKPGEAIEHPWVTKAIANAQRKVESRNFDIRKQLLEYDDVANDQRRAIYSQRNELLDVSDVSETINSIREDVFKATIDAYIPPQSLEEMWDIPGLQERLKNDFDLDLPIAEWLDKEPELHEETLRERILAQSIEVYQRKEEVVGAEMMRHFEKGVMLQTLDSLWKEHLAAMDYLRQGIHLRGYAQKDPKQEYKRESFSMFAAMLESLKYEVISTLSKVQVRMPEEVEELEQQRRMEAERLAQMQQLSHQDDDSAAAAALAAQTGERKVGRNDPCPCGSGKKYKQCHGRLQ
# Sialic acid-binding Ig-like lectin 9 (Homo sapiens), sequence (Q9Y336 whole entry): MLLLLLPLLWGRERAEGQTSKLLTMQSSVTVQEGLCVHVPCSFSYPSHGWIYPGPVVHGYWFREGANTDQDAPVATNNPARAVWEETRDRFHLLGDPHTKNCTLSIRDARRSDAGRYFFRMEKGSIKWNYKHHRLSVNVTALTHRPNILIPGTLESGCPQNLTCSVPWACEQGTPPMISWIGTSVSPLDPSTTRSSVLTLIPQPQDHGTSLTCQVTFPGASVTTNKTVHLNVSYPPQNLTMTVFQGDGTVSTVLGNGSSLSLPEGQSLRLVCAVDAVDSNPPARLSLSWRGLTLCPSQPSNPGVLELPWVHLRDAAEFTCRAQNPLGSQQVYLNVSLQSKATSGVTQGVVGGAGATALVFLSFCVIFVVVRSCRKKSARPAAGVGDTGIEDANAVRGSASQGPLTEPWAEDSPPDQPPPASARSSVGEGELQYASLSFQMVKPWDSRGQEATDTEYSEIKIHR
SMILES,Percent Effect [1] [%],Percent Effect [2] [%],Percent Effect [3] [%],Percent Effect [4] [%],Percent Effect (Trypanosoma cruzi) [%],Percent Effect [5] [%],Percent Effect [6] [%],Percent Effect (Homo sapiens) [%],Percent Effect [7] [%],Percent Effect [8] [%],Percent Effect [9] [%]
Cc1ccc(C)n1-c1ccc(C(=O)NCCNc2ncccn2)cc1,-1.31,7.89,-10.7,-3.65,3.46,-6.83,15,-6.26,9.36,18.5,0.738
Cc1cc(C)n(CC2CCCN2C(=O)c2cnn(C)c2C2CC2)n1 (stereo not drawn),-0.918,2.7,11.2,10.3,0.65,-0.554,0.718,9.84,2.97,1.22,10.5
COCCNc1ccc(CNC(=O)Nc2cn[nH]c2)cc1,-0.0653,20.2,-7.85,0.901,-10.5,3.42,1.06,20.9,3.45,11.4,-5.01
CC(C)Nc1ncc(CN2C[C@@H](CN3CCC(O)CC3)[C@@H](CO)C2)cn1,-5.5,2.67,-4.76,7.2,2.43,-0.521,12.2,8.53,4.92,11.1,-8.5
CCc1ccccc1-n1nnc(C(=O)O)c1-c1ccccn1,-2.26,13.2,1.03,-0.0352,1.85,1.18,23.5,-17.6,4.25,13,-6.21
CC(O)CC(C)(C)CNC(=O)NCc1cccc(-n2cncn2)c1 (stereo not drawn),-3.57,-2.7,-0.791,7.51,2.64,4.22,9.53,-9.29,0,1.24,-0.141
CN(Cc1ccsc1)C(=O)Nc1cccnc1N1CCCC1,-9.81,7.89,-31.4,-9.07,-7.38,0.719,2.62,6.49,-1.48,3.7,-2.06
CN1CCN(Cc2cnc3n2CCN(Cc2cccs2)C3)CC1,-1.16,21.6,-2.7,-1.5,3.62,2.87,19.7,-1.05,4.32,20.5,-0.68
